Measurements published in ChEMBL document CHEMBL3988442, “University of Dundee, Small-Polar-MMV Screening Library” (2021).
For some assays here: Potency and affinity values are given separately.

Legend:
Design in all cases: scale not given: direction of the effect not stated beside the values
[1] = target: Protein translocase subunit SecA (Escherichia coli (strain K12)) (UniProt P10408); assay: Assay to Identify E. coli SecA ATPase Inhibitors; format: functional; conditions: 30 µM
[2] = target: T1, Ubiquitin-activating enzyme e1, putative (Leishmania donovani (strain BPK282A1)) (UniProt E9BSI1); assay: Leishmania donovani Ubiquitin Activating Enzyme (LdE1); format: functional; conditions: 30 µM
T1 sequence (whole entry): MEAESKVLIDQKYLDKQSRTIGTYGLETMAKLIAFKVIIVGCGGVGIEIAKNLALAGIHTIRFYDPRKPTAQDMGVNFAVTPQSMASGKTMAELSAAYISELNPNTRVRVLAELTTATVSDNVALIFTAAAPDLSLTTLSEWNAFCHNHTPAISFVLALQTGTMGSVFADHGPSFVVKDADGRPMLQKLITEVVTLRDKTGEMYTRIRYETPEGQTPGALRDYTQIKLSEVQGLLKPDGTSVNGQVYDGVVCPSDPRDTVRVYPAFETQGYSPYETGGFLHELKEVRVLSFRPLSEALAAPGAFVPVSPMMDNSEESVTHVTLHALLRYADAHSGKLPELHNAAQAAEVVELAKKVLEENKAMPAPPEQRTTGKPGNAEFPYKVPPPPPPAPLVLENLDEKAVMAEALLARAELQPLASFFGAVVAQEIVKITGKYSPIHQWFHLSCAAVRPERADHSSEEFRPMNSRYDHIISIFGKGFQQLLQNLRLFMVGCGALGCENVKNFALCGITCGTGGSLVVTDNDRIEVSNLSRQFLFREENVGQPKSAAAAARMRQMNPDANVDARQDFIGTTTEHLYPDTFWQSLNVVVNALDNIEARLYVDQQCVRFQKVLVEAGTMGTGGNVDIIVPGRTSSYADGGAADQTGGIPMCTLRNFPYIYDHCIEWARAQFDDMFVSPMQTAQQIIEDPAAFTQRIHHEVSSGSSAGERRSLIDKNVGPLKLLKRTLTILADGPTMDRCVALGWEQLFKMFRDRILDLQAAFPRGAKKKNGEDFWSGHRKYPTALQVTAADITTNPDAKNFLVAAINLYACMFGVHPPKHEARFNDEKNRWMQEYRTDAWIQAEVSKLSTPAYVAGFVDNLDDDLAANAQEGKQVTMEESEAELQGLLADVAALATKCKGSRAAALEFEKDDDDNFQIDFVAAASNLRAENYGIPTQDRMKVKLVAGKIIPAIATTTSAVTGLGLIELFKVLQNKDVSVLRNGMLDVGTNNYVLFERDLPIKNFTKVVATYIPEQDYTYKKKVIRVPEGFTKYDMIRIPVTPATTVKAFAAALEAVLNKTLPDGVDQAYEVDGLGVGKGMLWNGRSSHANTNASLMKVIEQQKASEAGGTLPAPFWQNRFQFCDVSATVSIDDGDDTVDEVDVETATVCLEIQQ

[3] = target: AMP-activated protein kinase, AMPK (Homo sapiens) (UniProt P54646+O43741+P54619+Q9UGJ0+Q9Y478+Q13131+Q9UGI9); assay: AMP-dependent Kinase enzyme assay. An in vitro enzyme assay that detects ADP turnover that is directly proportional to AMPK activity. This uses naive AMPK that is activated during the assay with MK-8722; format: functional; conditions: 30 µM
[4] = target: Sialic acid-binding Ig-like lectin 9 (Homo sapiens) (UniProt Q9Y336); assay: Hs-Siglec9 ALPHAscreen SOP 20170721; conditions: 10 µM
Trypanosoma cruzi = assay: Trypanosoma cruzi phosphomannomutase and mannose-1-phosphate guanylyltransferase assay; format: functional; conditions: 10 µM
[5] = target: T2, Arginase-2, mitochondrial (Homo sapiens) (UniProt P78540); assay: in vitro enzyme assay to detect the production of urea directly proportional to the activity of Arginase II; format: functional; conditions: 33.3 µM; note: in the data most compounds retested in dose-response had high values
T2 sequence (whole entry): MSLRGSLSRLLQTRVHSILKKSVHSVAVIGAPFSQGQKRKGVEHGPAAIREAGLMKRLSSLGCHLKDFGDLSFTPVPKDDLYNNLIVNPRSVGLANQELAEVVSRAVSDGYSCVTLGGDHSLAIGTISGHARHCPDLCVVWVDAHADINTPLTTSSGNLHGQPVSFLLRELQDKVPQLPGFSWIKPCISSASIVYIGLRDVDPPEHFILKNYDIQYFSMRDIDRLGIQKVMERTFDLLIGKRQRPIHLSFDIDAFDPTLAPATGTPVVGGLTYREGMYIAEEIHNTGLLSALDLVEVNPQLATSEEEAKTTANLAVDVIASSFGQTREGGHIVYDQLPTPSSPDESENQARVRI

[6] = target: T3, Proteasome subunit beta (Trypanosoma cruzi) (UniProt O96673); assay: Trypanosoma cruzi proteasome chymotrypsin-like activity (TcProtChymo) assay.; note: in the data most compounds retested in dose-response had high values; format: functional; conditions: 9.37 µM
T3 sequence (whole entry): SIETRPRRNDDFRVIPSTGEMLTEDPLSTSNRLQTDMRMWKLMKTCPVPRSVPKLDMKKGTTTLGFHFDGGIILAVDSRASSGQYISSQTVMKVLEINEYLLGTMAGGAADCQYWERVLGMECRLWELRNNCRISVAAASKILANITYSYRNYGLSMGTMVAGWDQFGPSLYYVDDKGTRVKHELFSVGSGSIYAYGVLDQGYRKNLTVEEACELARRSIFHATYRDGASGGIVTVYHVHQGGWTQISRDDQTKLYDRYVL

Homo sapiens = species: Homo sapiens; assay: To identify inhibition of the IFN signalling (Jak-Stat) pathway via expression of an eGFP reporter gene under the control of an IFN-stimulated response element (ISRE) containing MxA promoter.; format: functional; conditions: 30 µM
[7] = target: T4, Tyrosyl-tRNA synthetase, putative (Trypanosoma cruzi (strain CL Brener)) (UniProt Q4DSP6); assay: Trypanosoma cruzi tyrosyl tRNA synthetase (TcYRS) _High Tyrosine SOP; format: functional; conditions: 30 µM; note: in the data most compounds retested in dose-response had high values
T4 sequence (whole entry): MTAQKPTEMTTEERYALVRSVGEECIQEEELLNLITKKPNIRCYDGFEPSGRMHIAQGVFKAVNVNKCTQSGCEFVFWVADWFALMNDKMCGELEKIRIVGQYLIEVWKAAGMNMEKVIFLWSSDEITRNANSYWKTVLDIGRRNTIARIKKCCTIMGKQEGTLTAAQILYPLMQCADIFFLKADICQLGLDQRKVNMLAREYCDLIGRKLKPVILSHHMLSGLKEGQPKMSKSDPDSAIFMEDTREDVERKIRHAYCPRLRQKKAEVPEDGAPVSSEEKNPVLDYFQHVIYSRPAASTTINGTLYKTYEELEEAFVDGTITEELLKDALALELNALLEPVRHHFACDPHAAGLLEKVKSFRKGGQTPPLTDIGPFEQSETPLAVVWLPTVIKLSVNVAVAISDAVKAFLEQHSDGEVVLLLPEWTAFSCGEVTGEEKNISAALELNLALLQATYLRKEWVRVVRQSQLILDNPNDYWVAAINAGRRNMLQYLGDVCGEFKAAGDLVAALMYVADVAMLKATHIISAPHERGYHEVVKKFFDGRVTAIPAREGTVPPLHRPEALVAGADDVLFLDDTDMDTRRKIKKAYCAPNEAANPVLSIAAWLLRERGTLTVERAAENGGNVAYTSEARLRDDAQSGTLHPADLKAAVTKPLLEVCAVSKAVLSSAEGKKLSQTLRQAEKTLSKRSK

[8] = target: T4, Tyrosyl-tRNA synthetase, putative (Trypanosoma cruzi (strain CL Brener)); assay: Trypanosoma cruzi tyrosyl tRNA synthetase (TcYRS) SOP; format: functional; conditions: 30 µM
[9] = target: Chromo domain-containing protein 1 (Saccharomyces cerevisiae (strain ATCC 204508 / S288c) (Baker's yeast)) (UniProt P32657); assay: ScCHD-1 Enzyme Inhibition Assay; format: functional; conditions: 30 µM; note: in the data most compounds retested in dose-response had high values
Chain of Chromo domain-containing protein 1 (Saccharomyces cerevisiae (strain ATCC 204508 / S288c) (Baker's yeast)) (P32657 whole entry, the tested form may be a part): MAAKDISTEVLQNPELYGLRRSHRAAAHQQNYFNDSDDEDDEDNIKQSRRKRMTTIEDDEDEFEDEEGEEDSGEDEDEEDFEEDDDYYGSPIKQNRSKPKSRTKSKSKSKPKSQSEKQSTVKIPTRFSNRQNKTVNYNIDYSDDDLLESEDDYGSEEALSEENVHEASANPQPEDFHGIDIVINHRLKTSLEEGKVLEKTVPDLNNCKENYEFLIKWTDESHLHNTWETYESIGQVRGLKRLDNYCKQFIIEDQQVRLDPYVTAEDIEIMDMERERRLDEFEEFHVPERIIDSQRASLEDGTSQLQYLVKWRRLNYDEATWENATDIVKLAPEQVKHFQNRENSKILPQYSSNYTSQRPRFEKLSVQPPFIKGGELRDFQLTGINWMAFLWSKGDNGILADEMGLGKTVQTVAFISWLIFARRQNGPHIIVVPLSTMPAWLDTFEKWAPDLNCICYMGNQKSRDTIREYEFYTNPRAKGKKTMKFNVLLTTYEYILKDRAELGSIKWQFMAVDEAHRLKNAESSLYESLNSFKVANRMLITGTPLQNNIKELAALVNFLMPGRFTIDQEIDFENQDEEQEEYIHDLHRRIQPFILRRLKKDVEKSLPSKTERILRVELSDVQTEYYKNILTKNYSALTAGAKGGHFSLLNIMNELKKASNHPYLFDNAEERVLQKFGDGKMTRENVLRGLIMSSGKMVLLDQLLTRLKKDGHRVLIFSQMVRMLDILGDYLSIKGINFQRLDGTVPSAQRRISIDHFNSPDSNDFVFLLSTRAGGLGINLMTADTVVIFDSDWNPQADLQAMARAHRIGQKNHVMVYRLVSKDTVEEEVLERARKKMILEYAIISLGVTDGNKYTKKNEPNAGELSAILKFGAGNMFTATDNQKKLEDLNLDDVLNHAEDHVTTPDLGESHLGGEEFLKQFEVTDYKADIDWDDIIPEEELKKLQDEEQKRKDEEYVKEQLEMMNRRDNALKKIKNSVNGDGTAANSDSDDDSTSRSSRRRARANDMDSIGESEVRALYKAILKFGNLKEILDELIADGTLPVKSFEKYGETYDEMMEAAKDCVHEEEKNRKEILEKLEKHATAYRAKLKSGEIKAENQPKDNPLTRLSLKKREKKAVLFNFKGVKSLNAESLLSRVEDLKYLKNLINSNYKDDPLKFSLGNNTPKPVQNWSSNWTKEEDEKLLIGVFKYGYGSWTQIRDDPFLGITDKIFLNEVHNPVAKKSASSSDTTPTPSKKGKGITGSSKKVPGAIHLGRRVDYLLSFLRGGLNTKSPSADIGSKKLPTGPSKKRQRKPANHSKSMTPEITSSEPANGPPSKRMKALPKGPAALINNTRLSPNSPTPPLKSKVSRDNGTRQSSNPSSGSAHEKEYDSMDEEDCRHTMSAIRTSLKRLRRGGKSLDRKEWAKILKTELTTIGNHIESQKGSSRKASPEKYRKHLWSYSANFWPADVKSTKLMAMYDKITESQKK

Chain of Protein translocase subunit SecA (Escherichia coli (strain K12)) (P10408 whole entry): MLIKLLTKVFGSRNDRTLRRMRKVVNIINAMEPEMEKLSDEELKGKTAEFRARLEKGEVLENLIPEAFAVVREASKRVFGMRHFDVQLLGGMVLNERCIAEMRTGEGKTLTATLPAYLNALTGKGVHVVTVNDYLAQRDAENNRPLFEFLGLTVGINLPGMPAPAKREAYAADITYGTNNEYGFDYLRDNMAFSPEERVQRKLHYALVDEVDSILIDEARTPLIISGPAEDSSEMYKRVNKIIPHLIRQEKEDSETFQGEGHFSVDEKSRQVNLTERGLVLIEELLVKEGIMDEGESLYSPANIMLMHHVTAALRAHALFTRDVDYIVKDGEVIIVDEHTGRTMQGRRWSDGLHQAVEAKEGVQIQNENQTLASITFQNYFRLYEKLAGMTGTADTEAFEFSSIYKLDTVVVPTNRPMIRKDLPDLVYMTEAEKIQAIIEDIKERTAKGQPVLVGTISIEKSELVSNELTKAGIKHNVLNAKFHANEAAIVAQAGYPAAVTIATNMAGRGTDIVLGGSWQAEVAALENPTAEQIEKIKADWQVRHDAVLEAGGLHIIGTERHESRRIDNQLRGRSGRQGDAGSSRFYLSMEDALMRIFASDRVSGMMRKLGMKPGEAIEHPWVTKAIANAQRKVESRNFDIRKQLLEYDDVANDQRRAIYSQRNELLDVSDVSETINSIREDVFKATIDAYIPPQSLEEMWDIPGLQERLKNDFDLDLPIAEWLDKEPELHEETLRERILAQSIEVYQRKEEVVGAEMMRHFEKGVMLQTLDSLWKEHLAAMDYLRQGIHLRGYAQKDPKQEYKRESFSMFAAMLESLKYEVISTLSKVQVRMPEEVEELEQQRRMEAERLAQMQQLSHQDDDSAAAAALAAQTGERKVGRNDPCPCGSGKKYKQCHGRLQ
Chain of Sialic acid-binding Ig-like lectin 9 (Homo sapiens) (Q9Y336 whole entry): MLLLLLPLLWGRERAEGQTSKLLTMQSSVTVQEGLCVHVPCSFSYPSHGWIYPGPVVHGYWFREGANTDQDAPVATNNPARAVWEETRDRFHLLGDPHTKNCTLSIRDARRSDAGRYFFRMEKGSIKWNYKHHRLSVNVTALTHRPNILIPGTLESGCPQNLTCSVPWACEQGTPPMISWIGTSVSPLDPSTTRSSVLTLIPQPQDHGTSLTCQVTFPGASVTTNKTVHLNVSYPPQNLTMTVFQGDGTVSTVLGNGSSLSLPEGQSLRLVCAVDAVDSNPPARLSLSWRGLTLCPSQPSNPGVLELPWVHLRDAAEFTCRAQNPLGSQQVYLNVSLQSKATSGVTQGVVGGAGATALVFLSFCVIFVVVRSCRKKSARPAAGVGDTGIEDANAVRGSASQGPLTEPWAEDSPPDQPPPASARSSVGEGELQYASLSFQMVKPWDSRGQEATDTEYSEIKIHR

| Structure (SMILES) | Percent Effect [1] [%] | Percent Effect [2] [%] | Percent Effect [3] [%] | Percent Effect [4] [%] | Percent Effect (Trypanosoma cruzi) [%] | Percent Effect [5] [%] | Percent Effect [6] [%] | Percent Effect (Homo sapiens) [%] | Percent Effect [7] [%] | Percent Effect [8] [%] | Percent Effect [9] [%] |
| --- | --- | --- | --- | --- | --- | --- | --- | --- | --- | --- | --- |
| CCN(CC1CN(Cc2ncc[nH]2)CCO1)c1cccnn1 (stereo not given) | -4.66 | 8 | -8.56 | 6.93 | 1.46 | 5.21 | 16.2 | 6.04 | 4.92 | 8.64 | -4.63 |
| Cc1nc(C)n(CC2CCCN(Cc3nnc(C(C)(C)C)o3)C2)n1 (stereo not given) | -3.5 | 10.5 | 5.56 | -2.35 | 5.55 | 0 | 7.77 | -1.74 | 2.13 | 5.2 | -3.94 |
| CC(Oc1ccccc1C(F)(F)F)C(=O)NCC(N)=O (stereo not given) | -4.95 | 5.41 | 0.686 | -2.42 | 4.3 | -1.67 | 12.9 | -26.2 | 12.9 | 15.8 | 2.04 |
| CNC1CCCN(Cc2noc(C3CC3)n2)C1 (stereo not given) | 0.64 | -5.41 | -3.33 | -1.4 | -0.193 | -0.476 | 1.9 | -1.86 | 1.59 | 0 | 0.831 |
| O=C(CN1CC(n2cccn2)C1)NCCc1c[nH]c2ccccc12 | -3.91 | -2.7 | 143 | 3.66 | 2.69 | -0.924 | -4.13 | 10.4 | 0.99 | 11 | 7.61 |
| CCN(CCn1cccn1)Cc1nc(-c2cccs2)oc1C | -3.57 | -1.39 | 40.3 | -4.42 | 0.486 | 0.442 | 2.63 | 0.654 | 4.21 | 2.56 | 0.676 |
| O=C(CCC1CCCO1)NS(=O)(=O)c1ccc(Cl)cc1 (stereo not given) | -3.22 | 18.9 | -10.2 | 0.394 | -4.81 | -2 | 17.5 | 16.7 | 8.37 | 18.5 | -1.63 |
| Cc1cnn(CCNCc2csc(C)n2)c1 | -1.46 | -5.33 | -1.53 | -3.7 | -0.876 | -2.6 | 7.5 | 1.61 | 3.83 | 6.17 | 0.841 |
| CCn1cnnc1C1CCN(C(=O)c2cnc3ccccc3n2)CC1 | -1.53 | 5.26 | 5.47 | 3.25 | 5.75 | -11.8 | 13.7 | -15.4 | 0 | 2.6 | 1.06 |
| O=C(CCc1nccs1)N1CCN(c2ccccc2F)CC1 | -4.98 | 7.59 | -1.29 | -1.48 | 8.4 | -6.46 | -2.05 | 5.18 | 2.46 | 8.86 | -2.22 |
